Hit rate of the full screen: of about 5,500 compounds, about 2,000 (36%) were called active. Another 18% or so got no clear call; they are omitted. No stated cut-off is given here; in the data, active means normalized growth mostly below about 0.91 (no sharp cut-off); inconclusive means no clear call, values can overlap the other calls; inactive means mostly above about 0.92. The list shows a part of the results.
Experiment: chemical genetic growth profiling, strain panel (AID 1159580);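 further: tested at 20 µM; growth read once vehicle control cultures reached saturation at 30 °C; 1 = growth at the plate median or of vehicle wells; lower values mean less growth of the strain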
Details: growth OD

Measured: normalized growth

NC(=O)c1cc[n+](CC2=C(C(=O)O)N3C(=O)C(NC(=O)C(c4ccccc4)S(=O)(=O)[O-])C3SC2)cc1 (stereo not given)
inactive: S. cerevisiae deletion strains, locus YJR066W, strain TOR1, hits give low values 1 | S. cerevisiae deletion strains, locus YKL009W, strain mrt4, hits give low values 0.991 | S. cerevisiae deletion strains, locus YKL068W, hits give low values 0.992 | S. cerevisiae deletion strains, locus YKL085W, strain MDH1 (second series), hits give low values 0.987 | S. cerevisiae deletion strains, locus YKL085W, strain MDH1, hits give low values 0.987 | S. cerevisiae deletion strains, locus YKL160W, strain elf1, hits give low values 0.967 | S. cerevisiae deletion strains, locus YKL190W, strain CNB1, hits give low values 0.996 | S. cerevisiae deletion strains, locus YKR001C, strain vps1, hits give low values 0.993 | S. cerevisiae deletion strains, locus YKR026C, strain gcn3, hits give low values 0.96 | S. cerevisiae deletion strains, locus YKR091W, strain srl3, hits give low values 1.01 | S. cerevisiae deletion strains, locus YLL001W, strain dnm1, hits give low values 0.961 | S. cerevisiae deletion strains, locus YLL026W, hits give low values 0.999 | S. cerevisiae deletion strains, locus YLL041C, strain sdh2, hits give low values 0.978 | S. cerevisiae deletion strains, locus YLR027C, strain aat2, hits give low values 0.982 | S. cerevisiae deletion strains, locus YLR039C, strain RIC1, hits give low values 0.986 | S. cerevisiae deletion strains, locus YLR058C, strain SHM2, hits give low values 0.987 | S. cerevisiae deletion strains, locus YLR102C, strain apc9, hits give low values 0.992 | S. cerevisiae deletion strains, locus YLR113W, strain HOG1, hits give low values 1.09 | S. cerevisiae deletion strains, locus YLR221C, strain rsa3, hits give low values 0.991 | S. cerevisiae deletion strains, locus YLR258W, strain gsy2, hits give low values 1.01 | S. cerevisiae deletion strains, locus YLR262C, strain YPT6 (second series), hits give low values 0.983 | S. cerevisiae deletion strains, locus YLR262C, strain YPT6, hits give low values 0.945 | S. cerevisiae deletion strains, locus YLR268W, strain sec22, hits give low values 0.981 | S. cerevisiae deletion strains, locus YLR320W, strain mms22, hits give low values 1.01 | S. cerevisiae deletion strains, locus YLR330W, strain CHS5, hits give low values 0.982 | S. cerevisiae deletion strains, locus YLR342W, strain FKS1 (second series), hits give low values 0.959 | S. cerevisiae deletion strains, locus YLR342W, strain FKS1, hits give low values 0.973 | S. cerevisiae deletion strains, locus YLR357W, strain rsc2, hits give low values 0.965 | S. cerevisiae deletion strains, locus YLR370C, strain arc18, hits give low values 1 | S. cerevisiae deletion strains, locus YLR371W, strain rom2, hits give low values 0.987 | S. cerevisiae deletion strains, locus YLR384C, strain iki3, hits give low values 0.984 | S. cerevisiae deletion strains, locus YLR418C, strain cdc73, hits give low values 0.972 | S. cerevisiae deletion strains, locus YML016C, strain PPZ1, hits give low values 0.982 | S. cerevisiae deletion strains, locus YML032C, strain rad52, hits give low values 0.989 | S. cerevisiae deletion strains, locus YML120C, strain ndi1, hits give low values 0.986 | S. cerevisiae deletion strains, locus YML124C, strain tub3, hits give low values 0.982 | S. cerevisiae deletion strains, locus YMR058W, strain fet3, hits give low values 0.998 | S. cerevisiae deletion strains, locus YMR078C, strain ctf18, hits give low values 0.989 | S. cerevisiae deletion strains, locus YMR125W, strain sto1, hits give low values 0.971 | S. cerevisiae deletion strains, locus YMR129W, hits give low values 1.01 | S. cerevisiae deletion strains, locus YMR205C, strain PFK2, hits give low values 1 | S. cerevisiae deletion strains, locus YMR223W, strain ubp8, hits give low values 0.974 | S. cerevisiae deletion strains, locus YMR231W, strain pep5, hits give low values 1 | S. cerevisiae deletion strains, locus YMR307W, strain GAS1, hits give low values 0.883 | S. cerevisiae deletion strains, locus YNL067W, strain RPL9B, hits give low values 1.02 | S. cerevisiae deletion strains, locus YNL071W, strain lat1, hits give low values 1.01 | S. cerevisiae deletion strains, locus YNL153C, strain GIM3, hits give low values 1.04 | S. cerevisiae deletion strains, locus YNL183C, strain NPR1, hits give low values 0.999 | S. cerevisiae deletion strains, locus YNL209W, strain ssb2, hits give low values 1.01 | S. cerevisiae deletion strains, locus YNL233W, strain BNI4, hits give low values 1.01 | S. cerevisiae deletion strains, locus YNL248C, strain rpa49, hits give low values 0.987 | S. cerevisiae deletion strains, locus YNL250W, strain rad50, hits give low values 0.975 | S. cerevisiae deletion strains, locus YNL271C, strain bni1, hits give low values 0.985 | S. cerevisiae deletion strains, locus YNL298W, strain CLA4, hits give low values 0.988 | S. cerevisiae deletion strains, locus YNL307C, strain MCK1, hits give low values 0.987 | S. cerevisiae deletion strains, locus YNL322C, strain KRE1 (second series), hits give low values 0.994 | S. cerevisiae deletion strains, locus YNL322C, strain KRE1, hits give low values 0.993 | S. cerevisiae deletion strains, locus YNR049C, strain mso1, hits give low values 0.986 | S. cerevisiae deletion strains, locus YNR052C, strain pop2, hits give low values 0.991 | S. cerevisiae deletion strains, locus YOL006C, strain TOP1, hits give low values 1.02 | S. cerevisiae deletion strains, locus YOL012C, strain htz1 1.88 | S. cerevisiae deletion strains, locus YOL147C, strain pex11, hits give low values 0.983 | S. cerevisiae deletion strains, locus YOR001W, strain rrp6, hits give low values 0.985 | S. cerevisiae deletion strains, locus YOR061W, strain CKA2, hits give low values 0.985 | S. cerevisiae deletion strains, locus YOR069W, strain VPS5, hits give low values 0.987 | S. cerevisiae deletion strains, locus YOR070C, strain gyp1, hits give low values 1.01 | S. cerevisiae deletion strains, locus YOR080W, strain dia2, hits give low values 0.982 | S. cerevisiae deletion strains, locus YOR083W, strain WHI5, hits give low values 0.985 | S. cerevisiae deletion strains, locus YOR106W, strain vam3, hits give low values 0.992 | S. cerevisiae deletion strains, locus YOR136W, strain idh2, hits give low values 0.998 | S. cerevisiae deletion strains, locus YOR144C, strain elg1, hits give low values 0.991 | S. cerevisiae deletion strains, locus YOR184W, strain ser1, hits give low values 0.98 | S. cerevisiae deletion strains, locus YOR231W, strain MKK1, hits give low values 1.09 | S. cerevisiae deletion strains, locus YOR265W, strain rbl2, hits give low values 1 | S. cerevisiae deletion strains, locus YOR270C, strain vph1, hits give low values 0.93 | S. cerevisiae deletion strains, locus YOR290C, strain snf2, hits give low values 0.998 | S. cerevisiae deletion strains, locus YOR316C, strain cot1, hits give low values 0.994 | S. cerevisiae deletion strains, locus YPL051W, strain arl3, hits give low values 0.987 | S. cerevisiae deletion strains, locus YPL055C, strain LGE1, hits give low values 1.06 | S. cerevisiae deletion strains, locus YPL078C, strain atp4, hits give low values 0.962 | S. cerevisiae deletion strains, locus YPL106C, strain sse1, hits give low values 1.02 | S. cerevisiae deletion strains, locus YPL240C, strain hsp82, hits give low values 0.987 | S. cerevisiae deletion strains, locus YPL241C, strain CIN2, hits give low values 0.991 | S. cerevisiae deletion strains, locus YPL256C, strain CLN2, hits give low values 1.07 | S. cerevisiae deletion strains, locus YPR119W, strain clb2, hits give low values 0.995 | S. cerevisiae deletion strains, locus YPR141C, strain kar3, hits give low values 0.98 | S. cerevisiae deletion strains, locus YPR163C, strain tif3, hits give low values 0.987 | S. cerevisiae deletion strains, locus YPR167C, strain met16, hits give low values 0.981 | S. cerevisiae deletion strains, strain wtn01, hits give low values 0.981 | S. cerevisiae strains, strain wild type, hits give low values 0.995

— PubChem BioAssay AID1159580 (chemical genetic matrix, 2015)
